Compound activity as filed in PubChem.
HEK293 tox: Cytotoxic Profiling in HEK 293 Cell Line of Diverse Libraries Using Quantitative High-Throughput Screening; Potency, µM (top dose mostly 115 µM), most hits filed as inhibitors; HEK 293 viability, ATP luminescence (CellTiter-Glo), 48-72 h; AID 1345083, 2018; actives 6.6% (n = 94,000); note: nearly all actives have a fitted effect of over 60% in size
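Pintool-delivered compounds were incubated with HEK 293 cells (250 cells/well) at 37 degree Celsius for 48 or 72 hr. ATP-dependent luminescence (CellTiter-Glo) then reported remaining viable cells.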
NIH3T3 tox: Cytotoxic Profiling in NIH 3T3 Cell Line of Diverse Libraries Using Quantitative High-Throughput Screening; NIH 3T3 viability, CellTiter-Glo ATP luminescence, 48-72 h; Potency, µM (series often up to 96.7 µM), most hits filed as inhibitors; actives 4.3% (n = 94,000); note: nearly all actives have a fitted effect of over 55% in size
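ATP-dependent luminescence (CellTiter-Glo) served as the viability signal for NIH 3T3 cells treated with compound for 48 or 72 hr at 37 °C.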
hNpr1 antagonist: Natriuretic polypeptide receptor (hNpr1) antagonism - Primary qHTS; actives 1.6% (n = 76,000); Atrial natriuretic peptide receptor 1 (Homo sapiens), P16066; HEK293 hNpr1 GloSensor cGMP, ANP-stimulated luminescence; Potency, µM (highest dose often 46.3 µM), usual class: inhibitors; calls by dose curve; note: nearly all actives have a fitted effect of over 60% in size
Target sequence (P16066 whole entry, looked up): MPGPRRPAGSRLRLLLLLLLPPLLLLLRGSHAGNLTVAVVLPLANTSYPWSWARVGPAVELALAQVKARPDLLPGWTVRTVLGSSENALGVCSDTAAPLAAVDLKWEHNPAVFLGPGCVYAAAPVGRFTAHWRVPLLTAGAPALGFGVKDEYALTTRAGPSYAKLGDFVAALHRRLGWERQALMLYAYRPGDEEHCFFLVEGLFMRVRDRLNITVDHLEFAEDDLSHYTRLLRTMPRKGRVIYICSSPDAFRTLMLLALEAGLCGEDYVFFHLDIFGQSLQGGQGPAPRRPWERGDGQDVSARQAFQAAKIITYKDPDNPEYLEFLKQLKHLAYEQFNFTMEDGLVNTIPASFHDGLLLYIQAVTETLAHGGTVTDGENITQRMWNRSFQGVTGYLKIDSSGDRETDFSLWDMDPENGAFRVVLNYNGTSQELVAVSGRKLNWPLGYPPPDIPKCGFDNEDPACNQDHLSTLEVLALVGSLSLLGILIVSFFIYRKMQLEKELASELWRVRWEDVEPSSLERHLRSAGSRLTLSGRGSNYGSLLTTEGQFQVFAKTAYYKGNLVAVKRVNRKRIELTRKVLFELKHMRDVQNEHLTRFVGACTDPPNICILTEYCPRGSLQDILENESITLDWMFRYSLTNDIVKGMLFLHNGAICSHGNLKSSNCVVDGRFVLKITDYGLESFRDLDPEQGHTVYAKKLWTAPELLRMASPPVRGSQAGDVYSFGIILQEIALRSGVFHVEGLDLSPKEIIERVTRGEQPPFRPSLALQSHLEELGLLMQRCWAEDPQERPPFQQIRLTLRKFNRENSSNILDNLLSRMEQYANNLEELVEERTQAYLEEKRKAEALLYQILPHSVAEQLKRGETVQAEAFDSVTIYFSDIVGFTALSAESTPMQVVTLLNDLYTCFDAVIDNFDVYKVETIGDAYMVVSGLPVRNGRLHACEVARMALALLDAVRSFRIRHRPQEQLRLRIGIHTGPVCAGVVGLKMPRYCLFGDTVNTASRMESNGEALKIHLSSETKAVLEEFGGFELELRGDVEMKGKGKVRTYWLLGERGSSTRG
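Compound pre-incubated 30 min at room temperature on GloSensor-loaded HEK293 cells stably carrying hNpr1 and the pGS-40F cGMP biosensor. Stimulation uses hNppA at 0.1 nM final; luminescence is taken at baseline and 20 min post-agonist.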
Luciferase inh: Firefly luciferase inhibition profiling of diverse chemical library using quantitative high-throughput screening; Luciferin 4-monooxygenase (Photinus pyralis), P08659; purified P. pyralis luciferase, luminescence, biochemical; Potency, µM (titrated, usually from 115 µM), usual class: inhibitors; actives 2.5% (n = 76,000); note: nearly all actives have a fitted effect of over 65% in size
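Inhibitors were tested against purified firefly luciferase in a biochemical, low-substrate format (both substrates at 10uM) and luminescence measured with a CCD imager.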
NPR1 antag cnf: Natriuretic polypeptide receptor (hNpr1) antagonism - Confirmation; HEK293 hNpr1 cGMP GloSensor luminescence, ANP-stimulated; shares compounds with hNpr1 antagonist; actives 76% (n = 1,400); Potency, µM (series often up to 57.6 µM), actives largely listed as inhibitors; calls by dose curve; note: nearly all actives have a fitted effect of over 70% in size
Npr2 selectivity: Natriuretic polypeptide receptor (hNpr2) antagonism - Subtype selectivity assay; shares compounds with hNpr1 antagonist; HEK293 hNpr2 GloSensor cGMP luminescence, CNP-stimulated; Potency, µM (series often up to 57.6 µM), most hits filed as inhibitors; actives 67% (n = 1,400); AID 1347046, 2019; calls by dose curve; note: nearly all actives have a fitted effect of over 70% in size
FLuc inh counter: Natriuretic polypeptide receptor (hNpr1) antagonism - Confirmation firefly luciferase (FLuc) inhibition counterscreen; purified FLuc enzyme, luminescence, Km substrate; shares compounds with hNpr1 antagonist; actives 0.7% (n = 1,400); AID 1347047, 2019; Potency, µM (highest dose often 57.6 µM), usual class: inhibitors
GloSensor ctrl: Natriuretic polypeptide receptor (hNpr1) antagonism - Counterscreen GloSensor control cell line | shares compounds with hNpr1 antagonist | actives 69% (n = 1,400) | HEK293 GloSensor cGMP, SNP-stimulated, luminescence | Potency, µM (series often up to 57.6 µM), most hits filed as inhibitors; calls by dose curve; note: nearly all actives have a fitted effect of over 70% in size
Of the large screens only hits and unclear results are named; the others gave an inactive call (follow-up assays come after a bar, where shown). Rows were chosen to be rich in hits. Some 11% of all compounds tested hit in one or more screens of this group. Unless noted, calls come from the whole dose curve; as a rule, active = well fitted curve in the direction sought with a large enough effect; inconclusive = small, poorly fitted or top-dose-only effect, or another doubt; inactive = no such curve, though single readings can be large; an effect the other way counts as inactive or inconclusive.

COCc1noc(-c2ccc(N(C)CC3CC(=O)N(C(C)(C)C)C3)nc2)n1 (stereo not given)	HEK293 tox inconclusive, NIH3T3 tox inconclusive, hNpr1 antagonist 11.2µM | NPR1 antag cnf 24.3µM | Npr2 selectivity inconclusive | FLuc inh counter inactive | GloSensor ctrl 21.7µM
CCOC(=O)C1(Cc2ccccc2Cl)CCN(Cc2cccc3c2OCO3)CC1	HEK293 tox inconclusive, NIH3T3 tox inconclusive
CNC(=O)[C@@H]1CCCN1c1nccc(Nc2ccccc2Cl)n1	HEK293 tox inconclusive (no result: hNpr1 antagonist, Luciferase inh)
COc1cccc(CN2CCOC3(CCN(Cc4ccc(OC)nc4)CC3)C2=O)c1	HEK293 tox inconclusive
CC1=NS(=O)(=O)N(Cc2ccccc2)C=C1C(=O)OCc1noc(C2CCCC2)n1	HEK293 tox inconclusive, NIH3T3 tox inconclusive
COc1ncccc1-c1cnc2[nH]cc(CC(=O)Nc3ccccn3)c2c1	HEK293 tox inconclusive, NIH3T3 tox inconclusive, hNpr1 antagonist inconclusive
CCc1nccn1CC(=O)NC(C)c1cnn(-c2ccccc2C)c1C (stereo not given)	HEK293 tox inconclusive, NIH3T3 tox inconclusive, hNpr1 antagonist 11.2µM | NPR1 antag cnf inconclusive | Npr2 selectivity inconclusive | FLuc inh counter inactive | GloSensor ctrl inconclusive
CC(C)c1nncn1C1CCN(S(=O)(=O)c2ccc(Br)s2)CC1	HEK293 tox inconclusive, NIH3T3 tox inconclusive, hNpr1 antagonist 11µM | NPR1 antag cnf 24µM | Npr2 selectivity inconclusive | FLuc inh counter inactive | GloSensor ctrl 22µM
CC1(CCCCc2ccccc2)COc2ccc(C(=O)N3CC(O)C3)cc2N1 (stereo not given)	HEK293 tox inconclusive, NIH3T3 tox inconclusive, hNpr1 antagonist 35.5µM | NPR1 antag cnf 39.6µM | Npr2 selectivity 35.3µM | FLuc inh counter inactive | GloSensor ctrl 31.4µM
CCNC(=O)N1CCC(Cc2ccc(C(=O)NCCc3c[nH]c4ccccc34)cc2)CC1	HEK293 tox 25µM, NIH3T3 tox 18µM, hNpr1 antagonist 14µM | NPR1 antag cnf 24µM | Npr2 selectivity 24µM | FLuc inh counter inactive | GloSensor ctrl 27µM
Cc1nn2c(c1-c1ccccc1OCc1ccccc1)N(C(=O)Cc1ccccn1)CCC2	HEK293 tox inconclusive, NIH3T3 tox inconclusive, hNpr1 antagonist inconclusive | NPR1 antag cnf 19.8µM | Npr2 selectivity 12.5µM | FLuc inh counter inactive | GloSensor ctrl inactive
COc1ccc(-c2nc(C)nc3c2CN(C(=O)Cc2ccccn2)CC3)cc1	none (no result: hNpr1 antagonist, Luciferase inh)
COc1ccc(-c2noc(CC3CCN(C(=O)c4ccc(OC)nc4)CC3)n2)cc1	HEK293 tox inconclusive, NIH3T3 tox inconclusive, hNpr1 antagonist 7.1µM | NPR1 antag cnf 5.4µM | Npr2 selectivity 6.1µM | FLuc inh counter inactive | GloSensor ctrl 5.4µM
CCN(CC)c1cc(CCC(=O)NCCN2CCCCCC2)ccn1	none
COc1ccc(CN(C)C(=O)c2ccc3oc(C)cc3c2)c2cccnc12	HEK293 tox inconclusive, NIH3T3 tox inconclusive, hNpr1 antagonist 5µM | NPR1 antag cnf 6.9µM | Npr2 selectivity 6.9µM | FLuc inh counter inactive | GloSensor ctrl 4.3µM
COc1ccc(NC(=O)Cn2c(N(C)Cc3ccccc3)nc(C)cc2=O)cc1OC	HEK293 tox inconclusive, NIH3T3 tox inconclusive, hNpr1 antagonist 4.5µM | NPR1 antag cnf 6.9µM | Npr2 selectivity 11µM | FLuc inh counter inactive | GloSensor ctrl 7.7µM
CN1C[C@@H](NC(=O)c2ccc(F)cc2)C[C@H]1c1nc(-c2ccccc2)no1	HEK293 tox inconclusive, Luciferase inh inconclusive
CNC(=O)N1CCCC(c2nc(CCOCC3CCCC3)no2)C1 (stereo not given)	HEK293 tox inconclusive, hNpr1 antagonist inconclusive | NPR1 antag cnf inconclusive | Npr2 selectivity inconclusive | FLuc inh counter inactive | GloSensor ctrl inconclusive
CN(C)c1cccc(C(=O)N2CCC(OCCOc3ccc(F)cc3)CC2)c1	HEK293 tox inconclusive, NIH3T3 tox inconclusive, hNpr1 antagonist 13µM | NPR1 antag cnf 24µM | Npr2 selectivity 24µM | FLuc inh counter inactive | GloSensor ctrl 22µM
Cc1cc(C(=O)Nc2cccc(-c3nnc4n3CCCC4)c2)n[nH]1	hNpr1 antagonist inconclusive | NPR1 antag cnf inconclusive | Npr2 selectivity inconclusive | FLuc inh counter inactive | GloSensor ctrl inconclusive
COc1ccc(C2Cn3nnc(-c4noc(C5CCCCC5)n4)c3CO2)cc1 (stereo not given)	none | NPR1 antag cnf inconclusive | Npr2 selectivity inconclusive | FLuc inh counter inactive | GloSensor ctrl inactive
COCc1nc(CCNC(=O)c2noc(C)c2Cc2c(C)noc2C)no1	none (no result: hNpr1 antagonist, Luciferase inh)
Clc1ccc(C2Cn3nnc(-c4nc(C5CC5)no4)c3CO2)cc1 (stereo not given)	HEK293 tox inconclusive, NIH3T3 tox inconclusive, hNpr1 antagonist inconclusive | NPR1 antag cnf inconclusive | Npr2 selectivity inactive | FLuc inh counter inactive | GloSensor ctrl inactive
CCOc1ccc(C(=O)N2CCC(Cc3nc(-c4ccc(OC)cc4)no3)CC2)cc1OCC	HEK293 tox 40µM, NIH3T3 tox inconclusive, hNpr1 antagonist 6.3µM | NPR1 antag cnf 11µM | Npr2 selectivity 15µM | FLuc inh counter inactive | GloSensor ctrl 9.7µM
CCc1nc2c(c(-c3ccc(O)cc3)n1)CCN(C(=O)c1ccccc1C)CC2	none (no result: hNpr1 antagonist, Luciferase inh)
CCn1ncc(N2CCCC(CC(=O)Nc3ccc(C)c(C)c3)C2)cc1=O (stereo not given)	HEK293 tox inconclusive, NIH3T3 tox inconclusive
COc1ccc(C2Cn3nnc(-c4nc(C(C)(C)C)no4)c3CO2)cc1 (stereo not given)	HEK293 tox inconclusive, NIH3T3 tox inconclusive, hNpr1 antagonist inconclusive | NPR1 antag cnf 22µM | Npr2 selectivity inconclusive | FLuc inh counter inactive | GloSensor ctrl inactive
